In article PMC5540273 (PLoS ONE, 2017):
Read-outs that look alike come from different tables or passages of the source.

Key:
Settings in all cases: n = 1
ROCK1 = system: ROCK1
ROCK2 = system: ROCK2
ROS1 = system: ROS1
[1] = system: RPS6KA4(Kin.Dom.1-N-terminal)
[2] = system: RPS6KA4(Kin.Dom.2-C-terminal)
[3] = system: RPS6KA5(Kin.Dom.1-N-terminal)
[4] = system: RPS6KA5(Kin.Dom.2-C-terminal)
[5] = system: T1, RSK1(Kin.Dom.1-N-terminal)
T1 construct: gene RPS6KA1

[6] = system: T2, RSK1(Kin.Dom.2-C-terminal)
T2 construct: gene RPS6KA1

[7] = system: T3, RSK2(Kin.Dom.1-N-terminal)
T3 construct: gene RPS6KA3

[8] = system: T4, RSK2(Kin.Dom.2-C-terminal)
T4 construct: gene RPS6KA3

[9] = system: T5, RSK3(Kin.Dom.1-N-terminal)
T5 construct: gene RPS6KA2

[10] = system: T6, RSK3(Kin.Dom.2-C-terminal)
T6 construct: gene RPS6KA2

[11] = system: T7, RSK4(Kin.Dom.1-N-terminal)
T7 construct: gene RPS6KA6

[12] = system: T8, RSK4(Kin.Dom.2-C-terminal)
T8 construct: gene RPS6KA6

S6K1 = system: S6K1
SBK1 = system: SBK1
SGK2 = system: SGK2
SGK3 = system: SGK3
SGK = system: SGK
[13] = concentration: 1 μM, replicates: in singlicate
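Note: KINOMEscan kinase panel screen.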

Cc1csc(-c2nc(Nc3ccncc3)c3ccccc3n2)n1 [GW869640]
%Inh (ROCK1; [13]): 65% | %Inh (ROCK2; [13]): 18% | %Inh (ROS1; [13]): 22% | %Inh [1, 13]: 52% | %Inh [2, 13]: 17% | %Inh [3, 13]: 13% | %Inh [4, 13]: 16% | %Inh [5, 13]: 0% | %Inh [6, 13]: 22% | %Inh [7, 13]: 42% | %Inh [8, 13]: 45% | %Inh [9, 13]: 15% | %Inh [10, 13]: 3% | %Inh [11, 13]: 44% | %Inh [12, 13]: 40% | %Inh (S6K1; [13]): 32% | %Inh (SBK1; [13]): 51% | %Inh (SGK2; [13]): 0% | %Inh (SGK3; [13]): 13% | %Inh (SGK; [13]): 39%

Cl.Oc1ccc(-c2nc(-c3ccccc3)[nH]c2-c2ccncc2)cc1 [SB-428218]
%Inh (ROCK1; [13]): 70% | %Inh (ROCK2; [13]): 61% | %Inh (ROS1; [13]): 0% | %Inh [1, 13]: 0% | %Inh [2, 13]: 0% | %Inh [3, 13]: 0% | %Inh [4, 13]: 11% | %Inh [5, 13]: 30% | %Inh [6, 13]: 0% | %Inh [7, 13]: 6% | %Inh [8, 13]: 0% | %Inh [9, 13]: 0% | %Inh [10, 13]: 8% | %Inh [11, 13]: 0% | %Inh [12, 13]: 32% | %Inh (S6K1; [13]): 14% | %Inh (SBK1; [13]): 0% | %Inh (SGK2; [13]): 0% | %Inh (SGK3; [13]): 0% | %Inh (SGK; [13]): 7%

CN(C)CCN(C)C(=O)c1cc(-c2ccncc2)c(-c2ccc(Cl)c(O)c2)o1.Cl.Cl [SB-710397]
%Inh (ROCK1; [13]): 26% | %Inh (ROCK2; [13]): 17% | %Inh (ROS1; [13]): 0% | %Inh [1, 13]: 13% | %Inh [2, 13]: 0% | %Inh [3, 13]: 10% | %Inh [4, 13]: 2% | %Inh [5, 13]: 25% | %Inh [6, 13]: 25% | %Inh [7, 13]: 8% | %Inh [8, 13]: 29% | %Inh [9, 13]: 8% | %Inh [10, 13]: 0% | %Inh [11, 13]: 0% | %Inh [12, 13]: 76% | %Inh (S6K1; [13]): 15% | %Inh (SBK1; [13]): 23% | %Inh (SGK2; [13]): 9% | %Inh (SGK3; [13]): 0% | %Inh (SGK; [13]): 0%

CS(=O)(=O)c1ccc(-c2c(-c3ncn[nH]3)sc(N3CCOCC3)c2C#N)cc1
%Inh (ROCK1; [13]): 0% | %Inh (ROCK2; [13]): 15% | %Inh (ROS1; [13]): 14% | %Inh [1, 13]: 4% | %Inh [2, 13]: 0% | %Inh [3, 13]: 0% | %Inh [4, 13]: 0% | %Inh [5, 13]: 16% | %Inh [6, 13]: 14% | %Inh [7, 13]: 4% | %Inh [8, 13]: 0% | %Inh [9, 13]: 0% | %Inh [10, 13]: 98% | %Inh [11, 13]: 0% | %Inh [12, 13]: 100% | %Inh (S6K1; [13]): 10% | %Inh (SBK1; [13]): 0% | %Inh (SGK2; [13]): 0% | %Inh (SGK3; [13]): 24% | %Inh (SGK; [13]): 0%

Cc1ccc(NC(=O)Nc2cccc(C(F)(F)F)c2)cc1 [GSK955403]
%Inh (ROCK1; 1 µM): 0% | %Inh (ROCK2; 1 µM): 0% | %Inh (ROS1; 1 µM): 0% | %Inh ([1]; 1 µM): 0% | %Inh ([2]; 1 µM): 1% | %Inh ([3]; 1 µM): 3% | %Inh ([4]; 1 µM): 6% | %Inh ([5]; 1 µM): 1% | %Inh ([6]; 1 µM): 6% | %Inh ([7]; 1 µM): 0% | %Inh ([8]; 1 µM): 0% | %Inh ([9]; 1 µM): 7% | %Inh ([10]; 1 µM): 27% | %Inh ([11]; 1 µM): 0% | %Inh ([12]; 1 µM): 23% | %Inh (S6K1; 1 µM): 2% | %Inh (SBK1; 1 µM): 0% | %Inh (SGK2; 1 µM): 7% | %Inh (SGK3; 1 µM): 0% | %Inh (SGK; 1 µM): 22%

Cc1cccc(-c2nc(C)cc(Nc3ccncc3)n2)n1 [GSK257997]
%Inh (ROCK1; [13]): 25% | %Inh (ROCK2; [13]): 10% | %Inh (ROS1; [13]): 43% | %Inh [1, 13]: 8% | %Inh [2, 13]: 0% | %Inh [3, 13]: 7% | %Inh [4, 13]: 0% | %Inh [5, 13]: 29% | %Inh [6, 13]: 2% | %Inh [7, 13]: 0% | %Inh [8, 13]: 22% | %Inh [9, 13]: 0% | %Inh [10, 13]: 0% | %Inh [11, 13]: 0% | %Inh [12, 13]: 0% | %Inh (S6K1; [13]): 1% | %Inh (SBK1; [13]): 4% | %Inh (SGK2; [13]): 0% | %Inh (SGK3; [13]): 6% | %Inh (SGK; [13]): 0%

Cc1ccccc1-n1cnc2c(N)ncnc21 [SKF-97510]
%Inh (ROCK1; [13]): 0% | %Inh (ROCK2; [13]): 0% | %Inh (ROS1; [13]): 0% | %Inh [1, 13]: 0% | %Inh [2, 13]: 0% | %Inh [3, 13]: 0% | %Inh [4, 13]: 0% | %Inh [5, 13]: 18% | %Inh [6, 13]: 93% | %Inh [7, 13]: 0% | %Inh [8, 13]: 0% | %Inh [9, 13]: 0% | %Inh [10, 13]: 8% | %Inh [11, 13]: 0% | %Inh [12, 13]: 18% | %Inh (S6K1; [13]): 0% | %Inh (SBK1; [13]): 0% | %Inh (SGK2; [13]): 0% | %Inh (SGK3; [13]): 0% | %Inh (SGK; [13]): 0%

C[C@@H]1CCCCN1c1cc(-c2ccc3c(N)n[nH]c3c2)nc(N)n1 [GSK2258759]
%Inh (ROCK1; [13]): 0% | %Inh (ROCK2; [13]): 0% | %Inh (ROS1; [13]): 5% | %Inh [1, 13]: 4% | %Inh [2, 13]: 0% | %Inh [3, 13]: 14% | %Inh [4, 13]: 10% | %Inh [5, 13]: 5% | %Inh [6, 13]: 14% | %Inh [7, 13]: 0% | %Inh [8, 13]: 0% | %Inh [9, 13]: 0% | %Inh [10, 13]: 19% | %Inh [11, 13]: 0% | %Inh [12, 13]: 24% | %Inh (S6K1; [13]): 0% | %Inh (SBK1; [13]): 0% | %Inh (SGK2; [13]): 0% | %Inh (SGK3; [13]): 3% | %Inh (SGK; [13]): 0%

Cc1cccc(-c2nc(Nc3ccncc3)c3ccccc3n2)n1 [GW855857]
%Inh (ROCK1; [13]): 0% | %Inh (ROCK2; [13]): 0% | %Inh (ROS1; [13]): 0% | %Inh [1, 13]: 20% | %Inh [2, 13]: 0% | %Inh [3, 13]: 0% | %Inh [4, 13]: 4% | %Inh [5, 13]: 0% | %Inh [6, 13]: 8% | %Inh [7, 13]: 0% | %Inh [8, 13]: 50% | %Inh [9, 13]: 0% | %Inh [10, 13]: 0% | %Inh [11, 13]: 0% | %Inh [12, 13]: 9% | %Inh (S6K1; [13]): 0% | %Inh (SBK1; [13]): 0% | %Inh (SGK2; [13]): 0% | %Inh (SGK3; [13]): 0% | %Inh (SGK; [13]): 0%
